Screens: PubChem BioAssay, Buhrlage Lab, Dana-Farber Cancer Institute and Novartis Institutes for BioMedical Research (Cambridge, Mass)
USP8 inh: inhibitors of human USP8 deubiquitinase. Ubiquitin carboxyl-terminal hydrolase 8 (Homo sapiens), P40818. purified USP8, Ub-rhodamine cleavage fluorescence, 30 min. inhibition, % at 20 µM. 47,000 tested, 4.2% active. AID 1645853, 2021
USP10 block: inhibitors of human USP10 deubiquitinase | Ubiquitin carboxyl-terminal hydrolase 10 (Homo sapiens), Q14694 | purified USP10, Ub-rhodamine fluorescence, 60 min | inhibition, % at 20 µM | 47,000 tested, 1.1% active | AID 1645856, 2021
Target sequence (Q14694 whole entry, looked up): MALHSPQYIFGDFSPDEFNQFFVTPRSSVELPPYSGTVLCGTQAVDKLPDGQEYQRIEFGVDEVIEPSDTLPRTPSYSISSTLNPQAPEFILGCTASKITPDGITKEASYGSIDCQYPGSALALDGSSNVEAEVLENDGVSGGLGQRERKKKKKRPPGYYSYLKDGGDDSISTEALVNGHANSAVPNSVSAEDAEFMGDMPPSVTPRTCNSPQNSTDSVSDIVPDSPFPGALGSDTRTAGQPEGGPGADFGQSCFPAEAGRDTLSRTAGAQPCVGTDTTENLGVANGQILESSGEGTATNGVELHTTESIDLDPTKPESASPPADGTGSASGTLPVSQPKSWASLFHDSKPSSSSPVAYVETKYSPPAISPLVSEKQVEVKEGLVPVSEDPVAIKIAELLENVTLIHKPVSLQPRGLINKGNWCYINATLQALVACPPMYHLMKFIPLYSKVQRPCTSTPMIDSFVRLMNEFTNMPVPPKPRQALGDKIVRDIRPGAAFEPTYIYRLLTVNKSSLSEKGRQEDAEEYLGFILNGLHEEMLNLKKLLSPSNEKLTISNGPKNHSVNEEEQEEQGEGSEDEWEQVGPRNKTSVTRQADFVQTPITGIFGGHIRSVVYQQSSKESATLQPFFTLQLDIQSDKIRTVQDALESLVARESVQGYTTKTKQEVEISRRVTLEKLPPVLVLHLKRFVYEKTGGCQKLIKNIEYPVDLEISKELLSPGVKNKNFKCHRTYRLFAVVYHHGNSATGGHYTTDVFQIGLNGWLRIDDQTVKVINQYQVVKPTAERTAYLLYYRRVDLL
USP7 block: inhibitors of human USP7 deubiquitinase. purified USP7, Ub-rhodamine cleavage fluorescence. inhibition, % at 20 µM. 47,000 tested, 0.3% active. AID 1645854, 2021
UCHL1 inh: inhibitors of human UCHL1 deubiquitinase. AID 1645859, 2021. inhibition, % at 20 µM. Ubiquitin carboxyl-terminal hydrolase isozyme L1 (Homo sapiens), P09936. 47,000 tested, 0.2% active. purified UCHL1, Ub-rhodamine cleavage fluorescence
Numbers stand for hits; . = inactive. In the library only some 4.6% were active in any assay of this set; here they are far more common. Rule as the data show it: active = inhibition above about 30%; inactive = the rest.

SMILES	USP8 inh	USP10 block	USP7 block	UCHL1 inh
CN(Cc1ccccc1)C(=O)c1nnn(-c2ccccc2)n1	.	.	.	.
CCOC(=O)c1ccc(Oc2sccc2[N+](=O)[O-])cc1	.	.	85	.
COc1ccc(NC(=O)CN2CCC3(CCC2=O)NC(=O)c2ccccc2N3)cc1 (stereo not drawn)	.	.	.	.
CC(=O)N1CC2(CCN(C(=O)c3ccccn3)CC2)Nc2ccccc21	.	.	.	.
CC(C)(C)N=C1Nc2ccccc2NC12CCCN(C(=O)c1ccncc1)C2 (stereo not drawn)	.	.	.	.
O=C(NCCc1nc2ccccc2n1Cc1ccccc1F)c1ccc(Cl)cc1	.	30.4	.	.
Cc1cccc(NC(=O)c2nn(C)c3ccccc3c2=O)c1	.	.	.	.
CC(c1ccccc1)n1c(-c2ccc(F)cc2)nc2c(c(=O)c3ccccc3n2C)c1=O (stereo not drawn)	31.6	.	.	.
O=C(COc1coc(CN2CCc3ccccc3C2)cc1=O)Nc1cccc(F)c1	30.4	.	.	.
O=C(Cc1ccc(S(=O)(=O)N2CCOCC2)s1)NCc1cccc(Cl)c1	40	.	.	.
N#Cc1ccccc1NC(=O)c1cc2c(s1)-c1ccccc1S(=O)(=O)C2	.	49	.	.
O=C(NCc1ccc(F)cc1)c1cccc(Nc2nc3ccccc3n3cnnc23)c1	.	38	.	.
O=C(Oc1coc(CSc2ncccn2)cc1=O)c1ccccc1Cl	.	.	.	.
Cc1nc(C2CCNCC2)nc2c1CC(=O)N2CCc1ccccc1	.	.	.	.
O=c1[nH]c(C2CCN(S(=O)(=O)c3ccc(S(=O)(=O)NC4CCCC4)cc3)CC2)nc2c1nnn2Cc1cccc(Cl)c1	.	37	.	.
O=C(NC1CCCC1)c1ccc(-c2ccc(S(=O)(=O)NCc3ccccc3)cc2)cc1	45	.	.	.
O=C1C(=NCc2ccccc2)N[C@@H]2[C@@H](O)[C@@H](O)[C@H](O)[C@@H](CO)N12	.	.	.	.
CCc1ccc2ncc(S(=O)(=O)c3ccccc3)c(N3CCCC3)c2c1	36	.	.	.
Fc1cccc(-n2cc(-c3noc(-c4cccnc4)n3)nn2)c1	52	.	.	.
Cc1cc(CC2CCN(C(=O)C3CCCCC3)CC2)ccn1	.	.	.	.
Cc1ccc2c(c1)N(C(=O)Cn1cccc(S(=O)(=O)N3CCCC3)c1=O)CCO2	.	.	.	.
CCn1cnc2c(-c3ccccc3)cn(CC(=O)NCc3ccc4c(c3)OCO4)c2c1=O	.	.	.	.
COc1cccc(CC(=O)N2C[C@H]3C[C@H]4[C@](C2)(CN(C)S4(=O)=O)O3)c1	.	.	.	.
COc1ccc(-c2nn(-c3ccccc3)c3[nH]c(=O)c(CNc4ccc5c(c4)OCCO5)cc23)cc1OC	78	.	31	.
Cc1nc2ccccn2c1C1(O)C(=O)Nc2c(Cl)cc(Cl)cc21 (stereo not drawn)	88	.	.	.
SMILES	USP8 inh	USP10 block	USP7 block	UCHL1 inh
COc1ccc(-c2ncnc3c2c(C(=O)NCCN2CCOCC2)c2ccccn23)cc1	.	.	.	.
Cc1ccc(NC(=O)CCc2nnc(C(=O)Nc3ccccc3)s2)cc1C	.	.	.	.
CC(C)c1ccc(C(C(=O)NC2CCCCC2)N(C(=O)c2cnccn2)c2cccc(F)c2)cc1 (stereo not drawn)	30	.	.	.
COc1ccc2cc(C(=O)NCc3ccccn3)[nH]c2c1	.	.	.	.
COc1cccc(C(c2c(O)cc(C)n(C)c2=O)c2c(O)cc(C)n(C)c2=O)c1	.	.	.	.
Cc1cccc(C(=O)Nc2ccc(NC(=O)COc3ccccc3Cl)cc2)c1	67	.	.	.
COc1ccc(CNC(=O)CN2C(=O)c3ccccc3C2c2c[nH]c3ccccc23)cc1 (stereo not drawn)	.	.	.	.
OCC1CCC2(CC1)CN(Cc1ccc3nccnc3c1)Cc1ccccc1O2 (stereo not drawn)	.	.	.	.
Cc1noc(C)c1CN1CC[C@H]2CN(C(=O)C3CCCCC3)C[C@H]2C1	.	.	.	.
CC(C)(C)c1nn(-c2ccccc2)c2[nH]c(=O)c(CNCc3cccnc3)cc12	.	.	.	.
COc1cccc(N2CCN(c3ccc4nnc(CCC(=O)NCC5CCCO5)n4n3)CC2)c1 (stereo not drawn)	.	.	.	.
Cc1sc(NC(=O)c2cccnc2)nc1-c1ccc2c(c1)NC(=O)CO2	31.0	.	.	.
COC(=O)c1ccc(Cn2nnc3c(=O)[nH]c(C4CCCN(S(=O)(=O)c5ccc(C)cc5)C4)nc32)cc1 (stereo not drawn)	.	41	.	.
COc1ccc(-c2nn(-c3ccccc3)c3[nH]c(=O)c(CNCc4cccs4)cc23)cc1OC	78	.	.	.
O=C1NCC2(C/C=C/CCOc3ccccc31)CCNCC2	.	.	.	.
Cc1cc(NC(=O)C2CCCN(S(=O)(=O)N3CCC(C)CC3)C2)no1 (stereo not drawn)	.	.	.	.
CCC(C)[C@H](NC(=O)N1CCn2c1nc1ccccc12)C(=O)NCCc1ccccc1 (stereo partly drawn)	.	.	.	.
O=C(Nc1nnc2ccccn12)c1ccccc1F	.	.	.	.
Cc1ccc2nc(-c3ccc(NC(=O)COC(=O)CCC(=O)Nc4sc5c(c4C(N)=O)CCC5)cc3)sc2c1	47	.	.	.
COc1cccc(C2c3[nH]c4ccccc4c3C[C@@H]3C(=O)N(CC(O)c4ccccc4)CC(=O)N23)c1 (stereo partly drawn)	31	.	.	.
Cc1c(-c2nsc(NC(=O)c3ccc(Cl)cc3)n2)nnn1-c1ccccc1F	86	43	.	.
CCOC(=O)c1cc2c(ccn2C)n1Cc1cccc2ccccc12	87	.	.	.
O=C(Nc1ccc2cn[nH]c2c1)c1cc(-c2ccco2)on1	41	.	.	.
O=C(Cc1nnc(-c2cnccn2)o1)Nc1ccc(C(F)(F)F)cc1	55	.	.	.
COCCN1C(=O)c2ccccc2C(C(=O)Nc2ccc3c(c2)OCO3)C12CCCC2 (stereo not drawn)	69.3	.	.	.
SMILES	USP8 inh	USP10 block	USP7 block	UCHL1 inh
CC(=O)Nc1ccc(NC(=O)c2ccc3c(c2)CC(c2ccccc2)OC3=O)cc1 (stereo not drawn)	34	.	.	.
COCCN1C(=O)c2ccccc2C(C(=O)Nc2ccc(NC(C)=O)cc2)C12CCCCC2 (stereo not drawn)	.	.	.	.
O=C(Oc1coc(CSc2ncccn2)cc1=O)c1ccccc1Br	36	.	.	.
O=C(CN1CCN(S(=O)(=O)N2CCCCCC2)CC1)Nc1ccnn1C1CCCC1	.	.	.	.
Cc1cc(NC(=O)CSc2nnc(-c3cccc(Cl)c3)o2)no1	.	.	.	.
O=c1[nH]c(C2CCN(S(=O)(=O)c3ccccc3)CC2)nc2c1nnn2Cc1c(Cl)cccc1Cl	.	32	.	.
CCNc1c(NC(=O)c2c(F)cccc2F)c(=O)oc2ccccc12	.	.	.	.
CCCn1c(C(O)c2cccc3ccccc23)nc2ccccc21 (stereo not drawn)	48	.	.	.
Cc1cc(C)nc(SCc2cc(=O)c(OC(=O)c3ccc(F)c(F)c3)co2)n1	34	.	.	.
